# The supplement of paper PMC6555819
# Key:
# Experiment in all cases: PBM binding z-score (relative to random genomic background probes); higher = stronger binding; sequences stand for … in GC…GCGATTGACAGCGTAGAATGAAGG
# [1] = system: FXR:RXRa (NR concentration 270 nM, RXRa partner concentration 90 nM)
# Summary of the method: (§1)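 Each nuclear receptor dimer, without ligand, was incubated for 1 h on custom Agilent 4×180K protein-binding microarrays. Binding was detected with antibodies against each partner (one per run), and scanned fluorescence was regression-normalized. The binding z-scores are referenced to random human genomic background probes.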
# [2] = system: LXRa:RXRa (NR concentration 270 nM, RXRa partner concentration 90 nM)
# Summary of the method: as §1
# [3] = system: LXRa homodimer (NR concentration 270 nM)
# Summary of the method: as §1
# [4] = system: LXRb:RXRa (NR concentration 270 nM, RXRa partner concentration 90 nM)
# Summary of the method: as §1
# [5] = system: LXRb homodimer (NR concentration 270 nM)
# Summary of the method: as §1
# [6] = system: PPARa:RXRa (NR concentration 270 nM, RXRa partner concentration 90 nM)
# Summary of the method: as §1
# [7] = system: PPARg:RXRa (NR concentration 180 nM, RXRa partner concentration 90 nM)
# Summary of the method: as §1
# [8] = system: PPARg:RXRa 270nM:90nM, anti-RXR (NR concentration 270 nM, RXRa partner concentration 90 nM)
# Summary of the method: as §1
# [9] = system: PPARg:RXRa 30nM:10nM, anti-RXR (NR concentration 30 nM, RXRa partner concentration 10 nM)
# Summary of the method: as §1
# [10] = system: PPARg:RXRa 90nM:30nM, anti-RXR (NR concentration 90 nM, RXRa partner concentration 30 nM)
# Summary of the method: as §1
# [11] = system: PPARg:RXRa DBDmut IVT, anti-RXR (DBD mutation: RXRa K156A/R161A, NR concentration 270 nM, RXRa partner concentration 90 nM)
# Summary of the method: as §1
# [12] = system: PPARg:RXRa IVT, anti-PPARg (NR concentration 270 nM, RXRa partner concentration 90 nM)
# Summary of the method: as §1
# [13] = system: PPARg DBDmut:RXRa IVT, anti-PPARg (DBD mutation: PPARg1 K132A/R137A, NR concentration 270 nM, RXRa partner concentration 90 nM)
# Summary of the method: as §1
# [14] = system: PPARg DBDmut IVT, anti-PPARg (DBD mutation: PPARg1 K132A/R137A, NR concentration 270 nM)
# Summary of the method: as §1
# [15] = system: PPARg homodimer (NR concentration 180 nM)
# Summary of the method: as §1
# [16] = system: PXR:RXRa (NR concentration 270 nM, RXRa partner concentration 90 nM)
# Summary of the method: as §1
# [17] = system: PXR homodimer (NR concentration 270 nM)
# Summary of the method: as §1
# [18] = system: RARa:RXR (NR concentration 270 nM, RXRa partner concentration 90 nM)
# Summary of the method: as §1
# [19] = system: RARa homodimer (NR concentration 270 nM)
# Summary of the method: as §1
# [20] = system: RARb:RXRa (NR concentration 270 nM, RXRa partner concentration 90 nM)
# Summary of the method: as §1
Sequence,PBM binding z-score [1],PBM binding z-score [2],PBM binding z-score [3],PBM binding z-score [4],PBM binding z-score [5],PBM binding z-score [6],PBM binding z-score [7],PBM binding z-score [8],PBM binding z-score [9],PBM binding z-score [10],PBM binding z-score [11],PBM binding z-score [12],PBM binding z-score [13],PBM binding z-score [14],PBM binding z-score [15],PBM binding z-score [16],PBM binding z-score [17],PBM binding z-score [18],PBM binding z-score [19],PBM binding z-score [20]
CCTACTGGGCCAAAAAAGTCATTGATGCCGATAA,-0.316,-0.318,-0.289,-0.181,-0.774,0.404,0.271,0.686,-0.0301,0.41,3.32,2.23,-0.158,-0.274,0.205,-0.303,-0.213,-0.0727,-0.0226,0.134
AATACAGGGTCATGGTAGGCCAGAGTACGCACAG,7.24,6.51,2.02,4.67,1.09,6.07,6.85,6.13,2.87,4.97,2.45,4.41,2.48,1.13,3.31,4.8,0.859,5.21,1.28,4.25
CATACAGGGTCAGTTAGGCCAGAGTAGGGACGGC,3.37,2.29,-0.0109,1.79,0.655,3.36,2.24,1.92,0.738,1.41,0.861,2.08,1,0.259,2.09,1.55,0.258,2.17,0.791,3.67
TAGCCTAGGTCATGCGCCAGTATACCACGCGAAC,4.17,3.31,0.602,2.61,0.0918,3.83,2.77,3.08,0.794,1.89,1.95,3.1,1.01,-0.0835,1.11,1.61,-0.142,2.54,-0.948,3.76
CAAACTAGGGCACCGGAAGGTCAAAGTCCGCATG,3.3,3.78,2.88,3.1,-0.115,4.89,6.22,6.02,2.51,5.06,7.77,7.55,1.16,0.324,1.96,4.06,0.773,4.68,0.355,4.01
AGAATGAGGTTAAGATCAGGGACACAGAATACAT,2.45,2.04,0.0815,1.81,0.324,3.55,2.54,2.39,0.988,1.85,3.45,3.13,1.64,0.953,1.01,1.54,0.664,2.14,1.57,2.23
ACAGACAGGTGAGTGAAGGTAACTCCGCTGGACG,0.216,-0.067,-0.195,-0.498,-0.566,0.0372,0.503,-0.251,0.0064,-0.389,0.529,0.681,-0.384,-0.279,-0.155,-0.132,-0.203,0.0904,-0.274,0.621
